Here are results for 22 molecules from PubChem BioAssay (NCATS).

Results filed as inconclusive are left out. Values without a mark were called inactive. Activity calls are given as the source filed them. Calls follow the shape of the dose curve; as a rule, active = well fitted curve in the direction sought with a large enough effect; inconclusive = small, poorly fitted or top-dose-only effect, or another doubt; inactive = no such curve, though single readings can be large; an effect the other way counts as inactive or inconclusive.

A short description of test [1]: Viability qHTS for spleen associated tyrosine kinase inhibitor (SYKi) drug resistant MV4-11 cells (AID 1963824). Also: nearly all actives have a fitted effect of over 35% in size. In outline:
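SYK inhibitor-resistant MV4-11 AML cells, 500 per well, added to predispensed compounds and incubated 72 hr at 37 C, 5% CO2. Viability measured by CellTiter-Glo luminescence after 10 min at room temperature.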

Test [2] is described as follows: Cellular viability qHTS for adrenocortical cancer (ACC) cell line SW-13 (AID 1963989). Also: nearly all actives have a fitted effect of over 65% in size.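 As to activity (max response): cells grown in serum-free medium with ITS supplement; % is scaled to controls: 0 for no effect and ±100 for the full control effect.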 To be noted: SW-13 ACC cells viability, CellTiter-Glo, 48 h; activity (max response): stronger effect = lower value. In outline: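 Compound titrations (up to 46 uM final, in DMSO) were applied to SW-13 cells for 48 h at 37C/5% CO2. Reading used CellTiter-Glo after 20 min at room temperature; fitted curves yielded IC50 and efficacy.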

Test [3] is described as follows: Cellular viability qHTS for adrenocortical cancer (ACC) cell line NCI-H295R (AID 1963990). Also: nearly all actives have a fitted effect of over 60% in size. In a few lines:
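Readout: CellTiter-Glo luminescence, 20 min RT. Exposure: 48 h, 37C/5% CO2. Cells: NCI-H295R, ITS-DMEM serum-free. Range: up to 46 uM. Analysis: 4PL fit, IC50 plus efficacy.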

A short description of test [4]: Quantitative highthroughput screen to assess conditional lethalithy of NOMO1 cells grown in RPMI1640 with untreated serum (RPMI+s) (AID 1963876). Also: nearly all actives have a fitted effect of over 35% in size.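 As to Viability: 100% = DMSO wells and 0% = empty wells without cells.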 In a few lines:
(§1)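 Each medium arm—HPLM with 10% dialyzed FBS, or RPMI1640 with 5 mM glucose and 10% untreated or dialyzed FBS—was screened against an 11-point, 3-fold compound titration for 48 h at 37 °C, with CellTiter-Glo luminescence as endpoint.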

The nature of test [5]: Quantitative highthroughput screen to assess conditional lethalithy of NOMO1 cells grown in RPMI1640 with dialyzed fetal bovine serum (RPMI+ds) (AID 1963877). Also: nearly all actives have a fitted effect of over 30% in size.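 As to Viability: series mostly up to about 46 µM; 100% = DMSO control wells and 0% = empty wells.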 In outline: as §1
The nature of test [6]: Quantitative highthroughput screen to assess conditional lethalithy of NOMO1 cells grown in Human Plasma-Like Medium with dialyzed fetal bovine serum (HPLM+ds) (AID 1963878). Also: nearly all actives have a fitted effect of over 35% in size.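 As to Viability: 100% = DMSO wells and 0% = empty wells on each plate.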 In outline: as §1
A short description of test [7]: Quantitative highthroughput screen to assess conditional lethalithy of P12 Ichikawa cells grown in Human Plasma-Like Medium with dialyzed fetal bovine serum (HPLM+ds) (AID 1963879). Also: nearly all actives have a fitted effect of over 35% in size. As to Viability: series mostly up to about 46 µM. The note with it: Potency: viability. In outline: as §1
The nature of test [8]: Quantitative highthroughput screen to assess conditional lethalithy of P12 Ichikawa cells grown in RPMI1640 with dialyzed fetal bovine serum (RPMI+ds) (AID 1963880). Also: nearly all actives have a fitted effect of over 35% in size.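 As to Viability: 100% = DMSO wells and 0% = empty wells on each plate.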 To be noted: Potency: P12-Ichikawa viability. In outline:
as §1

Test [9] in a line: Quantitative highthroughput screen to assess conditional lethalithy of P12 Ichikawa cells grown in RPMI1640 with untreated serum (RPMI+s) (AID 1963881). Also: nearly all actives have a fitted effect of over 35% in size.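 As to Viability: series mostly up to about 46 µM; 100% = DMSO wells and 0% = empty wells without cells.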 The note with it: Potency: viability. In outline: as §1
Test [10] can be described thus: Quantitative highthroughput screen to assess conditional lethalithy of SEM cells grown in Human Plasma-Like Medium with dialyzed fetal bovine serum (HPLM+ds) (AID 1963882). Also: nearly all actives have a fitted effect of over 35% in size. As to Viability: series mostly up to about 46 µM. In a few lines: as §1
The nature of test [11]: Quantitative highthroughput screen to assess conditional lethalithy of SEM cells grown in RPMI1640 with unreated serum (RPMI+s) (AID 1963883). Also: nearly all actives have a fitted effect of over 35% in size.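 As to Viability: 100% = DMSO wells and 0% = empty wells without cells.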 In outline:
as §1

A short description of test [12]: Quantitative highthroughput screen to assess conditional lethalithy of SEM cells grown in RPMI1640 with dialyzed fetal bovine serum (RPMI+ds) (AID 1963884). Also: nearly all actives have a fitted effect of over 35% in size.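 As to Viability: series mostly up to about 46 µM; 100% = DMSO control wells and 0% = empty wells without cells.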 In a few lines: as §1
Potency is read from the fitted curve at half-maximal effect.

Consider `C[C@]12CCC3[C@@H](CC[C@H]4NC(=O)C=C[C@]34C)[C@@H]1CC[C@@H]2C(=O)Nc1cc(C(F)(F)F)ccc1C(F)(F)F` (stereo partly specified), for which the Potency in test [1] was 9340 nM (active). The activity (max response) in test [2] was -0.361%. The Potency result in [3] was “inactive”.

Regarding `C[C@@H]1COCCN1c1cc(-c2ccnn2C)c2ccnc(-c3ccn[nH]3)c2n1`, the results for the Potency in [1] and in [3] were 93.4 nM (active) and 158 nM (active), respectively.

Take `O=C(Nc1nccs1)C(c1cc(F)ccc1O)N1Cc2ccccc2C1=O` (stereo unspecified): in [1], the Potency is 16600 nM (active). The activity (max response) in test [2] is -2.19%. Further, in test [3], the Potency result is “inactive”.

As for `CC(C)(C)C(=O)C(Oc1ccc(Cl)cc1)n1ccnc1` (stereo unspecified), the Potency in [1] is 20600 nM (active). Moreover, the activity (max response) in test [2] was -11.3%. In addition, in test [3], the Potency entry was “inactive”.

On to `CCC(C)(CN(C)C)OC(=O)c1ccccc1` (stereo unspecified), for which the Potency result in [1] and in [3] was “inactive” in each case. In [2], the activity (max response) is -1.44%.

On to `CNCCCOc1cc(F)c(-c2c(Cl)nc3ncnn3c2N[C@@H](C)C(F)(F)F)c(F)c1`, for which the Potency in [1] was 37.2 nM (active); in test [2], 50.1 nM (active); in test [3], 112 nM (active).

For `O=C1OC2(CCC(C(=O)Nc3ccn(-c4ccccc4F)n3)CC2)c2cnccc21` (stereo unspecified), the Potency in [1] was 4170 nM (active). The activity (max response) in [2] is -3.21%. The Potency result in [3] was “inactive”.

Turning to `Nc1ncccc1-c1nc2ccc(-c3ccccc3)nc2n1-c1ccc(C2(N)CCC2)cc1`, the values for the Potency in test [1], in test [2] and in test [3] were 5250 nM (active), 25100 nM (active) and 3980 nM (active), respectively.

Consider `COc1nc(OCc2cccc(-c3ccccc3)c2C)ccc1CNCCNC(C)=O`, for which the Potency in [1] was 3720 nM (active); in test [2] it was 7940 nM (active); in [3], 6310 nM (active).

Take `CC(C)(NS(=O)(=O)c1ccc2c(Cl)cnc(N=C(N)N)c2c1)C(=O)O`: the Potency result in test [1] and in test [3] was “inactive” each time. Further, the activity (max response) in test [2] was 5.36%.

With `Cc1cc(-n2c(=O)ccc3cnc4[nH]ccc4c32)ccc1F`, the Potency in test [1] was 18600 nM (active). For the same molecule, the activity (max response) in test [2] was -19.3%. In test [3], the Potency result is “inactive”.

As to `CC(C)(O)C1CCC(Nc2ccc3ncc(-c4cccc(C(F)(F)F)c4)n3n2)CC1` (stereo unspecified), the values for the Potency in test [1] and in test [3] were 1320 nM (active) and 4470 nM (active), respectively. In addition, the activity (max response) in test [2] is -17.2%.

Take `O=C1C(O)=C(O)C(=O)C(O)=C1O`: the Potency result in test [1] and in test [3] was “inactive” in each case. The activity (max response) in test [2] was 13.8%.

Consider `CCN(CC)CCNC(=O)c1c(C)[nH]c(C=C2C(=O)Nc3ccc(F)cc32)c1C`, for which the Potency in test [4] is 303 nM (active); in test [5] it was 303 nM (active); in [6] it was 171 nM (active); in test [7], 270 nM (active); in test [8], 340 nM (active); in test [9] it was 481 nM (active).

For `O=C(C=Cc1cccc(S(=O)(=O)Nc2ccccc2)c1)NO`, the Potency in test [4] is 17100 nM (active); in test [5], 12100 nM (active); in [6], 13600 nM (active); in [7], 4810 nM (active); in test [8], 6050 nM (active); in [9], 4290 nM (active). Besides, the Potency in test [10] is 679 nM (active); in test [11], 605 nM (active).

In the case of `CC(C)c1nc(CN(C)C(=O)N[C@H](C(=O)N[C@@H](Cc2ccccc2)C[C@H](O)[C@H](Cc2ccccc2)NC(=O)OCc2cncs2)C(C)C)cs1`, the Potency entry in [4], in [5], in test [6], in [7], in test [8] and in test [9] was “inactive” each time. The Potency entry in test [10], in test [11] and in [12] was “inactive” each time.

Regarding `C[C@H](CCC(=O)O)[C@H]1CC[C@H]2[C@H]3[C@@H](CC[C@]12C)[C@@]1(C)CC[C@@H](O)C[C@H]1C[C@@H]3O`, the Potency result in test [4], in test [5], in test [6], in test [7], in [8] and in [9] was “inactive” throughout. Further, the Potency result in [10] and in test [11] was “inactive” each time.

Consider `NC(=O)c1ncn([C@@H]2O[C@H](CO)[C@@H](O)[C@@H]2O)c1N`, for which the Potency result in [4], in [5], in test [6], in [7], in test [8] and in test [9] was “inactive” each time. Besides, the Potency in test [10] is 18700 nM (active).

For `CO[C@H]1/C=C\O[C@@]2(C)Oc3c(C)c(O)c4c(O)c(c(C=NN5CCN(C6CCCC6)CC5)c(O)c4c3C2=O)NC(=O)C(C)=CC=C[C@H](C)[C@H](O)[C@@H](C)[C@@H](O)[C@@H](C)[C@H](OC(C)=O)[C@H]1C`, the Potency in [4] is 1660 nM (active); in test [5], 2640 nM (active); in test [6] it was 2350 nM (active); in test [7], 2640 nM (active); in test [8], 2640 nM (active).

Regarding `Cc1[nH]c2ccccc2c1CCNCc1ccc(C=CC(=O)NO)cc1`, the Potency in test [4] was 743 nM (active); in [5], 743 nM (active); in test [6], 526 nM (active); in test [7], 590 nM (active); in [8], 662 nM (active); in test [9], 469 nM (active). For the same molecule, the figures for the Potency in [10], in test [11] and in test [12] were 209 nM (active), 264 nM (active) and 264 nM (active), respectively.

`O=C1NC(=O)C(=Cc2cccc(C(F)(F)F)c2)S1`: the Potency entry in test [4], in [5], in test [6], in test [7], in [8] and in [9] was “inactive” in each case. The Potency entry in test [10] was “inactive”.

Take `CN1[C@@H]2CCC[C@@H]1CC(NC(=O)c1nn(C)c3ccccc13)C2` (stereo partly specified): the Potency result in test [4], in test [5], in test [6], in [7], in test [8] and in [9] was “inactive” each time. Further, the Potency result in test [10], in [11] and in test [12] was “inactive” throughout.
